# From PubChem BioAssay (NCI)
# “And” between values parts separate entries of the source, which are not always exact repeats. Identical values can stand only once. This is part of a sample that, as a whole, favours compounds with a hit. Of some 79,000 tested, about 15% had one in any assay. Where a structure was tested more than once in an assay, its records may differ in their call. The source made the active and inactive calls. No stated cut-off is given here; in the data, active means growth inhibition above about 70%; inactive means the rest.
# Legend:
# [1] = NCI Yeast Anticancer Drug Screen. Data for the rad52 strain (AID 147);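 further: 0% = growth of vehicle-treated control cultures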; settings: S. cerevisiae rad52 mutant growth inhibition, stronger effect = higher value
# Summary of the method: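 Here a repair-compromised yeast strain receives each compound; its growth is then quantified and normalised to vehicle-only controls.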
# [2] = NCI Yeast Anticancer Drug Screen. Data for the wt1 strain (AID 149);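 further: 0% = growth of vehicle-treated wt1 cultures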; settings: S. cerevisiae wt1 strain (SPY 50644) growth inhibition, stronger effect = higher value
# Summary of the method: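 Measured: growth of wt1 yeast under compound versus vehicle treatment, reported as inhibition.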
# [3] = NCI Yeast Anticancer Drug Screen. Data for the rad50EPP+ strain (AID 151);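 further: 0% = growth of vehicle-treated control cultures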; settings: S. cerevisiae rad50 mutant strain, stronger effect = higher value
# Summary of the method: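 Read-out is yeast growth inhibition relative to vehicle; cells used were the rad50EPP+ strain.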
# [4] = NCI Yeast Anticancer Drug Screen. Data for the rad50 strain (AID 155);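 further: 0% = growth of vehicle-only cultures of the same strain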; settings: S. cerevisiae rad50 strain growth inhibition, stronger effect = higher value
# Summary of the method: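 Growth of the mutant yeast was measured after compound exposure and referenced to vehicle-treated cultures.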
# [5] = NCI Yeast Anticancer Drug Screen. Data for the mec2-1 strain (AID 157); settings: S. cerevisiae mec2-1 strain, stronger effect = higher value
# Summary of the method: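 Using mec2-1 yeast: add compound, measure growth, express inhibition versus vehicle-treated cultures.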
# [6] = NCI Yeast Anticancer Drug Screen. Data for the rad14 strain (AID 159);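 further: 0% = growth of vehicle-treated control cultures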; settings: S. cerevisiae rad14 strain growth inhibition, stronger effect = higher value
# Summary of the method: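 Here, inhibition of yeast growth was measured after compound exposure, using a strain with a genetic defect in DNA damage repair and vehicle-treated cultures as the reference.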
# [7] = NCI Yeast Anticancer Drug Screen. Data for the sgs1 mgt1 strain (AID 161);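 further: 0% = growth of cultures given vehicle only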; settings: S. cerevisiae sgs1 mgt1 strain, stronger effect = higher value
# Summary of the method: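 Percent growth inhibition was derived by comparing compound-exposed mutant yeast with vehicle-exposed cultures. The strain carries alterations in DNA damage repair.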
# [8] = NCI Yeast Anticancer Drug Screen. Data for the CLN2oe strain (AID 163);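 further: 0% = growth of vehicle-only control cultures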; settings: S. cerevisiae CLN2oe strain, stronger effect = higher value
# Summary of the method: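 Whole-cell yeast growth assay. A strain engineered for altered cell-cycle control received compound, and inhibition relative to vehicle-treated cultures was recorded.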
# [9] = NCI Yeast Anticancer Drug Screen. Data for the cln2 rad14 strain (AID 165);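 further: 0% = growth equal to vehicle treated cultures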; settings: S. cerevisiae cln2 rad14 strain, stronger effect = higher value
# Summary of the method: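 Yeast strain cln2 rad14, bearing defects in cell cycle control and DNA repair, serves as the test system; values reflect growth inhibition compared with vehicle.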
# [10] = NCI Yeast Anticancer Drug Screen. Data for the bub3 strain (AID 167); settings: S. cerevisiae bub3 mutant strain, stronger effect = higher value
# Summary of the method: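 Whole-cell yeast assay. The mutant strain was incubated with compounds, and growth inhibition was determined by comparison with vehicle-treated cells.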
# [11] = NCI Yeast Anticancer Drug Screen. Data for the wt2 strain (AID 169);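 further: 0% = growth of vehicle-treated yeast cultures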; settings: S. cerevisiae wt2 strain growth inhibition, stronger effect = higher value
# Summary of the method: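 Treated yeast vs. vehicle-treated yeast: growth inhibition determined.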
# [12] = NCI Yeast Anticancer Drug Screen. Data for the mlh1 strain (AID 171);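 further: 0% = growth of vehicle-treated control cultures of the same strain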; settings: S. cerevisiae mlh1 strain growth inhibition, stronger effect = higher value
# Summary of the method: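 A yeast strain with a defined genetic lesion serves as the test organism. Cultures receive compound or vehicle, and growth is measured.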
# [13] = NCI Yeast Anticancer Drug Screen. Data for the sgs1 strain (AID 173);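 further: 0% = growth of vehicle-only control cultures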; settings: S. cerevisiae sgs1 mutant, stronger effect = higher value
# Summary of the method: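 A genetically defined yeast mutant is incubated with the test compound, and its growth is compared to that of the same strain given vehicle.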
# [14] = NCI Yeast Anticancer Drug Screen. Data for the mlh1 rad18 strain (AID 175); settings: S. cerevisiae mlh1 rad18 strain growth inhibition, stronger effect = higher value
# Summary of the method: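 Steps: expose repair-defective yeast to compound; measure growth; express inhibition against vehicle-treated controls.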
# [15] = NCI Yeast Anticancer Drug Screen. Data for the rad18 strain (AID 177); settings: S. cerevisiae rad18 mutant growth inhibition, stronger effect = higher value
# Summary of the method: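 Measured value is growth inhibition of a yeast strain bearing a DNA repair alteration, referenced to vehicle-treated cells.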
# [16] = at 5.0 µM (retest, dose inferred, filed as 0.5)
# [17] = at 50.0 µM (retest, dose inferred, filed as 5.0)
smiles,measurement,setting,value
CCCCCCCCCCCCCCCCP(=O)(O)OP(=O)(O)OCC1OC(n2ccc(N)nc2=O)C(O)C1O (stereo not drawn),growth inhibition,[1]; at 1.2 µM,3% (inactive)
same,growth inhibition,[1]; at 3.7 µM,3% (inactive)
same,growth inhibition,[1]; at 11.0 µM,4% (inactive)
same,growth inhibition,[1]; at 33.0 µM,3% (inactive)
same,growth inhibition,[1]; at 100.0 µM,5% (inactive)
same,growth inhibition,[2]; at 1.2 µM,3% (inactive)
same,growth inhibition,[2]; at 3.7 µM,4% (inactive)
same,growth inhibition,[2]; at 11.0 µM,6% (inactive)
same,growth inhibition,[2]; at 33.0 µM,3% (inactive)
same,growth inhibition,[2]; at 100.0 µM,3% (inactive)
same,growth inhibition,[3]; at 1.2 µM,0% (inactive)
same,growth inhibition,[3]; at 3.7 µM,-5% (inactive)
same,growth inhibition,[3]; at 11.0 µM,-6% (inactive)
same,growth inhibition,[3]; at 33.0 µM,-2% (inactive)
same,growth inhibition,[3]; at 100.0 µM,18% (inactive)
same,growth inhibition,[4]; at 1.2 µM,2% (inactive)
same,growth inhibition,[4]; at 3.7 µM,1% (inactive)
same,growth inhibition,[4]; [16],-13% (inactive)
same,growth inhibition,[4]; at 11.0 µM,2% (inactive)
same,growth inhibition,[4]; at 33.0 µM,0% (inactive)
same,growth inhibition,[4]; [17],10% (inactive)
same,growth inhibition,[4]; at 50.0 µM,73.3% (active) and 8.3% (inactive)
same,growth inhibition,[4]; at 100.0 µM,3% (inactive)
same,growth inhibition,[5]; at 1.2 µM,-3% (inactive)
same,growth inhibition,[5]; at 3.7 µM,-3% (inactive)
same,growth inhibition,[5]; [16],-9% (inactive)
same,growth inhibition,[5]; at 11.0 µM,-4% (inactive)
same,growth inhibition,[5]; at 33.0 µM,-5% (inactive)
same,growth inhibition,[5]; [17],-13% (inactive)
same,growth inhibition,[5]; at 50.0 µM,80.7% (active) and -3.1% (inactive)
same,growth inhibition,[5]; at 100.0 µM,-3% (inactive)
same,growth inhibition,[6]; at 1.2 µM,-2% (inactive)
same,growth inhibition,[6]; at 3.7 µM,-1% (inactive)
same,growth inhibition,[6]; at 11.0 µM,-1% (inactive)
same,growth inhibition,[6]; at 33.0 µM,-1% (inactive)
same,growth inhibition,[6]; at 100.0 µM,1% (inactive)
same,growth inhibition,[7]; [16],-2% (inactive)
same,growth inhibition,[7]; [17],46% (inactive)
same,growth inhibition,[7]; at 50.0 µM,88.3% (active) and 3.75% (inactive)
same,growth inhibition,[8]; at 1.2 µM,-3% (inactive)
same,growth inhibition,[8]; at 3.7 µM,-7% (inactive)
same,growth inhibition,[8]; at 11.0 µM,-6% (inactive)
same,growth inhibition,[8]; at 33.0 µM,-17% (inactive)
same,growth inhibition,[8]; at 100.0 µM,-17% (inactive)
same,growth inhibition,[9]; [16],0% (inactive)
same,growth inhibition,[9]; [17],6% (inactive)
same,growth inhibition,[9]; at 50.0 µM,59.9% (inactive) and -13.4% (inactive)
same,growth inhibition,[10]; at 1.2 µM,-1% (inactive)
same,growth inhibition,[10]; at 3.7 µM,-2% (inactive)
same,growth inhibition,[10]; [16],14% (inactive)
same,growth inhibition,[10]; at 11.0 µM,-4% (inactive)
same,growth inhibition,[10]; at 33.0 µM,-10% (inactive)
same,growth inhibition,[10]; [17],-19% (inactive)
same,growth inhibition,[10]; at 50.0 µM,76% (active) and -16.8% (inactive)
same,growth inhibition,[10]; at 100.0 µM,-19% (inactive)
same,growth inhibition,[11]; at 1.2 µM,1% (inactive)
same,growth inhibition,[11]; at 3.7 µM,0% (inactive)
same,growth inhibition,[11]; at 11.0 µM,1% (inactive)
same,growth inhibition,[11]; at 33.0 µM,1% (inactive)
same,growth inhibition,[11]; at 100.0 µM,1% (inactive)
same,growth inhibition,[12]; at 1.2 µM,0% (inactive)
same,growth inhibition,[12]; at 3.7 µM,0% (inactive)
same,growth inhibition,[12]; at 11.0 µM,1% (inactive)
same,growth inhibition,[12]; at 33.0 µM,-4% (inactive)
same,growth inhibition,[12]; at 100.0 µM,1% (inactive)
same,growth inhibition,[13]; at 1.2 µM,0% (inactive)
same,growth inhibition,[13]; at 3.7 µM,0% (inactive)
same,growth inhibition,[13]; at 11.0 µM,-3% (inactive)
same,growth inhibition,[13]; at 33.0 µM,1% (inactive)
same,growth inhibition,[13]; at 100.0 µM,21% (inactive)
same,growth inhibition,[14]; [16],-19% (inactive)
same,growth inhibition,[14]; [17],26% (inactive)
same,growth inhibition,[14]; at 50.0 µM,74% (active) and -35.4% (inactive)
same,growth inhibition,[15]; at 1.2 µM,-1% (inactive)
same,growth inhibition,[15]; at 3.7 µM,-2% (inactive)
same,growth inhibition,[15]; at 11.0 µM,3% (inactive)
same,growth inhibition,[15]; at 33.0 µM,0% (inactive)
same,growth inhibition,[15]; at 100.0 µM,11% (inactive)
